# D3 antag: qHTS of D3 Dopamine Receptor Antagonist: qHTS | 360,000 compounds, 2.5% hits | AID 652054, 2013 | max response, negative = inhibition, % | D3R cells, DiscoveRx beta-arrestin luminescence, antagonist mode; hits give low values | D(3) dopamine receptor (Homo sapiens), P35462; in the data active = max response below about -50%; note: % is set by controls: 0 for no effect and ±100 for the full control effect
#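 Cells plated overnight at 1500 cells/well, then exposed to library compounds with dopamine controls for 90 minutes at 37 degrees C. DiscoveRx reagent added for 30–60 minutes at room temperature; luminescence read, quantitative HTS format.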
# D1 PAM: Potentiators of Human D1 Dopamine Receptor: qHTS; 360,000 compounds, 0.036% hits; potentiation, % at 10 µM; HEK293 TREx D1 cells, calcium flux, dopamine EC20 potentiation; AID 504651, 2011; D(1A) dopamine receptor (Homo sapiens), P21728; in the data active = potentiation above about 30%; note: 0% is about no effect
# Target sequence (P21728 whole entry, looked up): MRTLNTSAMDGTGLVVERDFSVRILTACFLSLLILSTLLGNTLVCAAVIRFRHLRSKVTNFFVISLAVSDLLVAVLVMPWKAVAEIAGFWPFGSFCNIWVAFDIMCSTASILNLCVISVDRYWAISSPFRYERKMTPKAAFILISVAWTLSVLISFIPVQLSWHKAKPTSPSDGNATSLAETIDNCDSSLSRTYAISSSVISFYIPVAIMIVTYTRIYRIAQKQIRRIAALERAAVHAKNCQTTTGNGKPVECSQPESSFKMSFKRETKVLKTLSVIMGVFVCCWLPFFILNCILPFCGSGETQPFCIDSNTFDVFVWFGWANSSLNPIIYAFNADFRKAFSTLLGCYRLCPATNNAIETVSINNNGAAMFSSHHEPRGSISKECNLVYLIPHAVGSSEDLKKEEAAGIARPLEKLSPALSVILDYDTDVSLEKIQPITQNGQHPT
# DRD3 agonist: qHTS of D3 Dopamine Receptor Agonist: qHTS; D(3) dopamine receptor (Homo sapiens), P35462; D3R DiscoveRx beta-arrestin cells, luminescence, 90 min; max activation, %; 410,000 compounds, 0.58% hits; AID 652048, 2013; in the data active = max activation above about 30%; note: 0% is about no effect
#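 Cells at 1500/well, incubated overnight, then treated with pinned compounds (dopamine as control) for 90 min at 37 degrees C. DiscoveRx reagent added for 30 - 60 minutes at room temperature; luminescence read.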
# D1 antagonist: Antagonist of Human D 1 Dopamine Receptor: qHTS. activity change, negative = inhibition, % at 10 µM. 360,000 compounds, 3.2% hits. AID 504652, 2011. HEK293 TREx D1 cells, calcium flux, dopamine EC80; hits give low values; in the data active = activity change below about -30%; note: % is set by controls: 0 for no effect and ±100 for the full control effect
#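 Cells carrying a force-coupled, tetracycline-inducible human D1 receptor report calcium flux. Each well gets a 10 s baseline, compound with 180 s monitoring, then an EC80 dopamine stimulus with a second 180 s kinetic read.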
# D1 agonist: Allosteric Agonists of the Human D1 Dopamine Receptor: qHTS; HEK293 T-REx D1 cells, calcium flux, agonist mode; D(1A) dopamine receptor (Homo sapiens), P21728; activation, % at 2 µM; 360,000 compounds, 1% hits; in the data active = activation above about 30%; note: 0% is about no effect
#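 Tetracycline-induced HEK293 TREx D1 cells, force-coupled to calcium signalling, were dye-loaded with a no-wash calcium kit. Compound was pin-added after a 10 s baseline. Fluorescence was read kinetically at 1 cycle/s for 180 s, with calcium rises flagged as agonism.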
# The depositor's hits bear a star; u = inconclusive; x = not tested or not shown. Rows were chosen to be rich in hits. Some 6% of all compounds tested hit in one or more screens of this group.
SMILES,D3 antag,D1 PAM,DRD3 agonist,D1 antagonist,D1 agonist
COc1ccc(OC)c(N/C(=N/C(=S)Nc2ccccc2)Nc2nc(C)cc(C)n2)c1,17,-8,1,-31*,2
CCOC(=O)c1c2c3c(cccc3n(C)c1=O)C(=O)c1ccccc1-2,95,9,29,-1,2
COc1cccc(CNC(=O)CN2CCC(c3nc4ccc(C)cc4[nH]3)CC2)c1,-7,-2,-2,-38*,0
CCN(CC(=O)NC1CCS(=O)(=O)C1)S(=O)(=O)c1cc(C)ccc1C (configuration not stated),6,-12,3,-55*,0
CCOc1cc2c(cc1OCC)C(c1c(F)cccc1Cl)CC(=O)N2 (configuration not stated),x,-2,1,4,1
CN1CC2=Cc3ccccc3OC23Oc2ccccc2C=C3C1,-8,-16,6,-51*,13
COc1cc(Nc2nc(SCc3cccc(Cl)c3)nc3ccccc23)cc(OC)c1,x,-1,8,14,6
O=C(CCc1ccccc1)N1CCN(c2ccccc2F)CC1,-9,2,-1,-9,0
COc1cc(F)cc(-c2ccc3c(c2)c(-c2cccs2)c(-c2cc(OC)cc(OC)c2)n3C)c1,4,-6,-10,x,42*
Clc1ccc(CN2CCN(c3ncccn3)CC2)c(Cl)c1,10,-4,8,-37*,7
Cc1ccc(CS(=O)(=O)CCC(=O)NCc2cccs2)cc1,-11,-8,0,-32*,-1
COc1cccc(N2C(=O)CSC23C(=O)N(Cc2ccccc2)c2ccccc23)c1 (configuration not stated),x,-1,-3,-14,3
COC(=O)CN1C(CN2CCOCC2)=Nc2ccc(Br)cc2C1c1ccccc1 (configuration not stated),-11,-7,-11,-49*,1
Oc1cccc(-c2nc3c4c(ncn3n2)-c2ccccc2CC42CCCC2)c1,212,0,83*,-6,2
CSCSC1=C(C#N)C(c2ccc(Cl)cc2)C(C(C)=O)=C(C)N1 (configuration not stated),x,-13,x,-31*,5
CCc1nnc(SCC(=O)Nc2cc(Cl)c(OC)cc2OC)c2cc3oc(C)cc3n12,x,-1,5,9,0
CN1C(=O)CC(N2CCN(Cc3ccc(Cl)cc3)CC2)C1=O (configuration not stated),118,5,2,11,2
COc1ccc(NC(=O)c2c(NC(=O)C(F)(F)F)sc3c2CCCCC3)cc1,x,-2,-5,-36*,59*
Clc1ccc(-c2nnc(-c3ccco3)o2)cc1,-16,-5,2,8,0
Cc1cccc(N(C)C(=O)c2cc3c(=O)oc4ccc(C)cc4c3s2)c1,x,-1,3,8,3
CCOc1ccc(S(=O)(=O)Nc2cccc(C(=O)NCC3CCCO3)c2)cc1 (configuration not stated),8,-8,-8,-39*,3
Cc1cc(=O)[nH]c2nnc(SCCC(C)C)n12,x,1,-15,x,-1
Cc1ccc(S(=O)(=O)c2nnn3c2nc(NC2CCCCC2)c2sccc23)cc1C,x,-6,23,-39*,15
NC(=O)CC[C@@H]1NC(=O)[C@H](Cc2ccccc2)NC(=O)[C@H](Cc2ccc(O)cc2)NC(=O)CCSSC[C@@H](C(=O)N2CCC[C@H]2C(=O)N[C@@H](CCCN=C(N)N)C(=O)NCC(N)=O)NC(=O)[C@H](CC(N)=O)NC1=O,x,x,-7,x,x
Cc1cc(Cl)ccc1OCC(=O)NNC(=O)C1CCN(c2ncnc3sc(C)c(C)c23)CC1,86,-1,22,13,-1
SMILES,D3 antag,D1 PAM,DRD3 agonist,D1 antagonist,D1 agonist
Cn1c(=O)c(NCCc2ccccc2)c2c3c(cccc31)C(=O)c1ccccc1-2,10,-5,7,-78*,394*
OC(COc1ccc(F)cc1Cl)CN1CCC(Cc2ccccc2)CC1 (configuration not stated),-79*,-7,-20,-72*,61*
O=C(Nc1cccnc1)c1ccc(-c2ccccc2)cc1,-6,-9,0,-30*,5
CSc1ccc(/C=C/C(=O)OCC(=O)N2CCN(S(=O)(=O)c3ccc(C)cc3C)CC2)cc1,23,-3,5,-33*,12
COc1ccc(OC)c(NC(=O)CSc2nnnn2C2CCCC2)c1,2,-1,36*,-8,1
Cc1cc(NC(=O)CN2C(=O)CSc3ccc(S(=O)(=O)N(C)C)cc32)ccc1Br,x,-1,-8,29,4
CN1CCN(c2ccc(NC(=O)Cc3ccccc3)cc2)CC1,17,-22,3,-39*,5
O=C(NCCN1CCN(c2ccccc2Cl)CC1)Nc1ccccc1,u,-7,8,-8,-1
Cc1ccccc1NC(=O)c1cccc(N2C(=O)C3CCCCC3C2=O)c1 (configuration not stated),3,1,14,-30*,11
CCn1cc2nc(SCC(=O)Nc3ccc(C)cc3)n(Cc3ccc(C)cc3)c(=O)c2n1,x,-3,-14,12,6
Cc1cc(=O)[nH]c(SCC(=O)c2ccc(O)c(O)c2)n1,-4,-1,31*,-21,8
C=CCNC(=O)c1onc(CSc2ccc(F)c(F)c2)c1C(=O)O,18,1,4,136,31*
COc1ccc([N+](=O)[O-])cc1NC(=S)Nc1ccccc1,0,3,-2,-6,1
O=C(NCCc1ccccc1)c1ccc(CSc2nc3cccnc3n2Cc2ccccc2)cc1,x,-2,-20,-14,2
COc1ccc(-n2nnnc2SCC(=O)NCCc2ccccc2)cc1OC,0,-5,-2,57,9
CSCC(=O)N1CCCC(CO)(Cc2ccccc2C)C1 (configuration not stated),-6,-2,-10,-53*,2
N/C(=N\OC(=O)CC1CCCCC1)c1cccnc1,-151*,-4,-1,6,1
COc1ccc(C(CNC(=O)c2cc(=O)[nH]c3ccccc23)N2CCCC2)cc1 (configuration not stated),6,-7,-4,-38*,5
CCOC(=O)c1ccc(N2CCN(c3cccc(Cl)c3)CC2)c(NC(=O)Nc2ccc(OC)cc2OC)c1,x,2,-9,4,-3
CCNc1nc(NCC)n2c(SCC(=O)Nc3ccc(Br)cc3F)nnc2n1,9,-1,-1,10,2
CCOC(=O)c1cc(S(=O)(=O)N2CCN(c3ccc(OC)cc3)CC2)[nH]n1,x,-2,-11,1,0
CCN(C(=O)Cn1c(SCc2ccccc2F)nc2cccnc21)c1ccccc1,x,1,1,2,2
COc1ccc(/C=N/NC(N)=S)cc1,-4,-2,5,0,1

# Compound activity as filed in PubChem.
